Assay results reported in PubChem BioAssay (NCI).
Compounds without any hit were thinned out: in the full panel of roughly 83,000, 20% have a hit.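 Cell lines were cultured in 96-well plates, exposed to a single compound concentration, and assessed for percent growth 48 hours later.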 A number with no mark means an inactive call. Activity calls are given as the source filed them. How the source made its calls: active means growth percent below 10; inactive means the rest.

Columns and labels:
Test in all cases: NCI-60 one-dose screen, 48 h (100 = growth as untreated, 0 = no growth, -100 = all killed)
Details in all cases: 10 µM unless noted
HCT-15 colon = test system: HCT-15 colon
HT29 colon = test system: HT29 colon
SNB-75 CNS = test system: SNB-75 CNS
SNB-19 CNS = test system: SNB-19 CNS
U251 CNS = test system: U251 CNS
PC-3 prostate = test system: PC-3 prostate
SK-MEL-5 melanoma = test system: SK-MEL-5 melanoma
UACC-62 melanoma = test system: UACC-62 melanoma
LOX IMVI melanoma = test system: LOX IMVI melanoma
SK-MEL-28 melanoma = test system: SK-MEL-28 melanoma
SK-MEL-2 melanoma = test system: SK-MEL-2 melanoma
EKVX NSCLC = test system: EKVX NSCLC
SN12C renal = test system: SN12C renal
UO-31 renal = test system: UO-31 renal
TK-10 renal = test system: TK-10 renal
ACHN renal = test system: ACHN renal
CAKI-1 renal = test system: CAKI-1 renal
A498 renal = test system: A498 renal
CCRF-CEM leukemia = test system: CCRF-CEM leukemia
MOLT-4 leukemia = test system: MOLT-4 leukemia

Row | Structure (SMILES) | growth (HCT-15 colon) | growth (HT29 colon) | growth (SNB-75 CNS) | growth (SNB-19 CNS) | growth (U251 CNS) | growth (PC-3 prostate) | growth (SK-MEL-5 melanoma) | growth (UACC-62 melanoma) | growth (LOX IMVI melanoma) | growth (SK-MEL-28 melanoma) | growth (SK-MEL-2 melanoma) | growth (EKVX NSCLC) | growth (SN12C renal) | growth (UO-31 renal) | growth (TK-10 renal) | growth (ACHN renal) | growth (CAKI-1 renal) | growth (A498 renal) | growth (CCRF-CEM leukemia) | growth (MOLT-4 leukemia)
1 | CC1=Nc2cnc(Nc3ccc(OCCN4CCCC4)cc3)nc2Nc2ccccc21 | 33.9% | 60.9% | 20.1% | 91.1% | 80.9% | 61.7% | 71.6% | 84.3% | 52.2% | 94% | 55.9% | 75.1% | 61.1% | 17.3% | 63.6% | 28.7% | 20.9% | -7.76% (active) | 86.3% | 34.5%
2 | CN(C)c1ccc(/C=C/C(=O)c2ccc(-n3cc(CN4CCN(c5cc6c(cc5F)c(=O)c(C(=O)O)cn6C5CC5)CC4)nn3)cc2)cc1 | 63.4% | 28% | 68.1% | 31.6% | 16.5% | 57.4% | 79% | 55.8% | 20.3% | 68% | 89% | 87.6% | 8.77% (active) | 62.8% | 85.1% | 88.5% | 36.9% | 61.1% | 20% | 31.8%
3 | CO[C@]12C=C/C(=C(/C(=O)OCc3cccnc3)C(=O)CCCCCCCC[C@@]3(OC)C=C/C(=C(/C(=O)OCc4cccnc4)C(=O)CCCCCCCC1)O3)O2 | 2.29% (active) | 14.5% | 55% | 33.7% | 20.3% | 8.77% (active) | -59.1% (active) | -54% (active) | -35.9% (active) | -5.65% (active) | 21.4% | 12.8% | 5.99% (active) | -10.7% (active) | 39% | -19.3% (active) | 22.9% | 1.93% (active) | 1.38% (active) | -2.22% (active)
4 | O=C1c2cc(Cl)ccc2S(=O)(=O)c2c(NCCCNCCO)nc3ccccc3c21 | -65.4% (active) | -78.8% (active) | 32.6% | 56.4% | -15.8% (active) | -14.2% (active) | 11.3% | 2.05% (active) | -76.8% (active) | 6.11% (active) | 23% | 33.2% | -46% (active) | -94.4% (active) | -79.6% (active) | -99.9% (active) | 6.57% (active) | 57.3% | -22.2% (active) | -19% (active)
5 | O=S(=O)(Nc1ccc(Cl)cc1)c1ccc(-c2cnc(C3CC3)o2)cc1 | 27.9% | 15.4% | -11.9% (active) | 30% | 24.4% | 24.2% | 15.2% | 17.3% | 50.5% | 61.4% | 39.8% | 47.9% | 36.4% | 41.5% | 54.2% | 35.4% | 31.6% | 0.162% (active) | 11.4% | 14.2%
6 | Cc1noc(C)c1C(=O)OCc1coc2ccccc2c1=O | 52.5% | 66% | 81.6% | 82.7% | 72.8% | 70.1% | 80% | 54.7% | 70.8% | 86.8% | 81.4% | 86.9% | 65.4% | 48.7% | 71.4% | 78.3% | 45.3% | 104% | 24.2% | 62.8%
7 | Cc1cc(=O)[nH]c2c(C#N)cnn12 | 107% | 104% | 100% | 98.1% | 102% | 107% | 99.4% | 90.7% | 101% | 105% | 102% | 97% | 97.4% | 83.8% | 101% | 98.8% | 93.6% | 93.1% | 101% | 105%
8 | COC1=CC(c2ccc[nH]2)=N/C1=C\c1[nH]c(C)c(C(=O)OCc2ccccc2)c1C | -35.4% (active) | -19.4% (active) | -21.4% (active) | 18.5% | -47% (active) | 10.4% | -99.5% (active) | -52.6% (active) | -90.6% (active) | -59.4% (active) | -63.1% (active) | -33.5% (active) | -29.4% (active) | -87.9% (active) | -4.94% (active) | -86.1% (active) | -40.7% (active) | -37.7% (active) | 13.4% | -7.67% (active)
9 | CC(=O)Nc1nc2ccc(NS(=O)(=O)c3cccc4c(N(C)C)cccc34)cc2[nH]1 | 72.9% | 63% | 31% | 52.3% | 70.2% | 60.2% | 21.5% | 27.3% | 53.6% | 57.9% | 80.8% | 75.9% | 69.8% | 68.4% | 102% | 75.7% | 42.7% | 2.64% (active) | 47.9% | 59.4%
10 | COc1ccc(C2=Nc3c/c(=C\c4c(O)[nH]c5ccc(Cl)cc45)ccc3=N2)cc1 | 22.5% | -13.9% (active) | 36.2% | 65% | 42% | 37% | 34.7% | 48.1% | 9.27% (active) | 35.6% | 20.1% | 56.6% | 73.4% | 59% | 82.5% | 70.1% | 51.3% | 25.9% | 8.54% (active) | 19.9%
11 | COc1ccc(C(=S)N2CCN(c3ccccc3Cl)CC2)cc1OC | 95.2% | 102% | 85.6% | 85.3% | 102% | 90.3% | 96.4% | 89.2% | 92.7% | 103% | 101% | 97.4% | 100% | 104% | 108% | 97.2% | 91.8% | 94.6% | 123% | 76.4%
12 | CCOC(=O)c1c2c(n3ccc(C)cc13)C(=O)c1ccccc1C2=O | 85.2% | 87.8% | 100% | 98.4% | 92.8% | 78% | 82.1% | 92.6% | 94% | 111% | 90.2% | 91.2% | 95.8% | 60.6% | 103% | 96.4% | 80.1% | 83.8% | 99.9% | 89.9%
13 | N=C(N)c1ccc(-c2ccc(-c3cc(Cl)cc(Cl)c3)o2)o1 | -89.3% (active) | -81.1% (active) | -68.9% (active) | -64.9% (active) | -89.9% (active) | -25.8% (active) | 16.2% | -81% (active) | -83.6% (active) | -80.2% (active) | -43.5% (active) | -88.2% (active) | -67.6% (active) | -68.1% (active) | -76.3% (active) | -88.7% (active) | -74.7% (active) | 58.8% | -39.1% (active) | -60.4% (active)
14 | CN1C(=O)/C(=C/c2ccc(C(=O)Nc3ncc(Cc4ccc(Cl)cc4)s3)cc2)SC1=S | 21.7% | 20.2% | 52.1% | 69.3% | 61.7% | 55.1% | 26.2% | 21.4% | 18% | 60.2% | 75.6% | 52.6% | 68.1% | 46.7% | 57.7% | 29.2% | 21.2% | 39.9% | 55.5% | 46.8%
